Compounds with a hit are over-represented: about 2.4% of the library has one in this group of screens.
WRN inhibitor – qHTS for Inhibitors of WRN Helicase; WRN helicase unwinding, fluorescent forked duplex, kinetic; Bifunctional 3'-5' exonuclease/ATP-dependent helicase WRN (Homo sapiens), Q14191; Potency, µM (series often up to 114 µM), for the others: top-dose activity change, negative = inhibition, most hits filed as inhibitors; 360,000 compounds, 0.46% hits; further: potency means the concentration at half of the fitted maximal effect; on the % scale 0 is the no-effect control and ±100 the full control effect; nearly all actives have a fitted effect of over 55% in size
Target sequence (Q14191 whole entry, looked up): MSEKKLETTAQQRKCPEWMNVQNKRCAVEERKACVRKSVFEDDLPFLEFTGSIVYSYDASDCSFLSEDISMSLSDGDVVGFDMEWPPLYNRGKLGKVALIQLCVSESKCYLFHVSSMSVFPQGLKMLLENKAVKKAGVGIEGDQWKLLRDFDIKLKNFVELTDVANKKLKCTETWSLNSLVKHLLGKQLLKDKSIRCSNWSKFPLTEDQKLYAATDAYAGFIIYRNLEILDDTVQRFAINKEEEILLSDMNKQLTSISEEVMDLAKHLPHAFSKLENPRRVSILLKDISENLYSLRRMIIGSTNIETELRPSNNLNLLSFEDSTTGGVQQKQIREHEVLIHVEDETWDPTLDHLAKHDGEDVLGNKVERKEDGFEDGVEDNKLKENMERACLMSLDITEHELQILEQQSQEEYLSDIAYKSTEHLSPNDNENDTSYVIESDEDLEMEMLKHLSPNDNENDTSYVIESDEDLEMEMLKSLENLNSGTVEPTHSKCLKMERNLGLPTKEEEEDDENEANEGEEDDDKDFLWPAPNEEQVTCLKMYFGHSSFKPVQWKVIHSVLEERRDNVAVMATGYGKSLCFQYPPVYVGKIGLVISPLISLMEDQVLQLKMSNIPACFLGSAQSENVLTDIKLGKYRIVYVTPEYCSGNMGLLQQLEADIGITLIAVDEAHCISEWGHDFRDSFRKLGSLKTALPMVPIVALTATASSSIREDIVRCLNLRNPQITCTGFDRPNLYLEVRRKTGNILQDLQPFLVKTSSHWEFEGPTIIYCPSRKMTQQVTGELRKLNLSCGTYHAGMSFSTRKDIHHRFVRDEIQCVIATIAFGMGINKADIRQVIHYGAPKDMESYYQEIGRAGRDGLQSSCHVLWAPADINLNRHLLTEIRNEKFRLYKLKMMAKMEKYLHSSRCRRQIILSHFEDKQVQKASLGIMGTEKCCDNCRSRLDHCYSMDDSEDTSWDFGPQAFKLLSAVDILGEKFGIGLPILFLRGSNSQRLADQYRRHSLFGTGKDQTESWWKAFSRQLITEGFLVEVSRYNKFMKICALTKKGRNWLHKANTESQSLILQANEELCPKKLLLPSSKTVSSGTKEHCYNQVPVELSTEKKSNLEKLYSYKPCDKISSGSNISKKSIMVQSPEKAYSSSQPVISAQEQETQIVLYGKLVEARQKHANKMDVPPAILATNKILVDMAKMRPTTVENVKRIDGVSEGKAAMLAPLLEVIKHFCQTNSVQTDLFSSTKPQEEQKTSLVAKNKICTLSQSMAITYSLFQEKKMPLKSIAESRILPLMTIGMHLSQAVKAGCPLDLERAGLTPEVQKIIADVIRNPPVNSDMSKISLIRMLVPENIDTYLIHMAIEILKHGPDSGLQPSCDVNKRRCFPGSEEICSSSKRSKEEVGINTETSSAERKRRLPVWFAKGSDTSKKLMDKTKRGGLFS
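Kinetic red-fluorescence monitoring (525/598 nm) tracks WRN helicase activity after 100 nM fluorophore-quencher forked duplex and 2 mM ATP are added to 20 nM enzyme pretreated 15 min at room temperature with compound.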
Pol iota inh – qHTS for Inhibitors of Polymerase Iota | DNA polymerase iota (Homo sapiens), Q9UNA4 | Pol iota fluorescent replication assay, 10 min | Potency, µM (series often up to 115 µM), for inactives: at the top dose activity, negative = inhibition, actives largely listed as inhibitors | 390,000 compounds, 1% hits | AID 588590, 2011; further: potency means the concentration at half of the fitted maximal effect
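Fluorescent replication assay read twice, at 0 min and 10 min after adding 50 nM (final) substrate. Enzyme (10 nM) and compounds were first incubated 15 min at room temperature; enzyme-free buffer wells were negative controls.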
Pol eta inh-1 – qHTS for Inhibitors of Polymerase Eta | Potency, µM (series often up to 114 µM), for inactives: at the top dose activity change, negative = inhibition, usual class: inhibitors | 390,000 compounds, 1.2% hits | recombinant Pol eta, fluorescent DNA replication assay | DNA polymerase eta (Homo sapiens), Q9Y253 | AID 588591, 2011; further: potency means the concentration at half of the fitted maximal effect; on the % scale 0 is the no-effect control and ±100 the full control effect
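Pol eta (10 nM) was preincubated with compounds for 15 min at room temperature, after which fluorescent replication substrate (50 nM final) was added to start the reaction. Fluorescence was read kinetically at 0 and 10 min.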
POLB inh – qHTS Assay for Inhibitors of DNA Polymerase Beta; 340,000 compounds, 1.3% hits; Pol beta primer extension/strand displacement, fluorescence kinetic; P06746; Potency, µM (titrated, usually from 114 µM), inactives show top-dose activity change, negative = inhibition, most hits filed as inhibitors; AID 485314, 2010; further: potency means the concentration at half of the fitted maximal effect; on the % scale 0 is the no-effect control and ±100 the full control effect
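Pol beta (10 nM) was preincubated with compound for 15 min at room temperature. The reaction was then started with 50 nM substrate and read immediately and after a further 10 min at room temperature.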
Pol kappa inh-1 – qHTS for Inhibitors of Polymerase Kappa | purified Pol kappa, fluorescent DNA synthesis assay, 10 min | Potency, µM (doses to about 107 µM), inactives show at the highest dose activity, negative = inhibition, actives largely listed as inhibitors | 400,000 compounds, 0.53% hits | AID 588579, 2011; further: potency means the concentration at half of the fitted maximal effect; on the % scale 0 is the no-effect control and ±100 the full control effect
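10 nM Pol kappa was preincubated with compounds for 15 min at room temperature. Reaction started with 50 nM (final) substrate. Fluorescence read kinetically at 0 and 10 min.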
FEN1 inh – qHTS Assay for the Inhibitors of Human Flap endonuclease 1 (FEN1); P39748; Recombinant FEN1 flap cleavage, fluorescence, 15 min; Potency, µM (doses to about 114 µM), for the others: at the top dose activity change, negative = inhibition, most hits filed as inhibitors; 390,000 compounds, 0.35% hits; AID 588795, 2011; further: potency means the concentration at half of the fitted maximal effect; on the % scale 0 is the no-effect control and ±100 the full control effect; nearly all actives have a fitted effect of over 65% in size
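Reaction started by adding substrate (50 nM final) to 10 nM enzyme after 15 min room-temperature compound preincubation. Reads at 0 and 15 min, with data normalized and fitted to a four-parameter Hill equation.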
TbPGK inh – qHTS for inhibitors of Phosphogylcerate Kinase: Hit Validation Screen; shares compounds with Pol kappa inh-1; TbPGK coupled GAPDH assay, Kinase-Glo luminescence; Potency, µM (top dose mostly 57.5 µM), for the others: at the top dose activity change, negative = inhibition, most hits filed as inhibitors; 500 compounds, 79% hits; AID 686980, 2013; further: potency means the concentration at half of the fitted maximal effect; on the % scale 0 is the no-effect control and ±100 the full control effect; nearly all actives have a fitted effect of over 65% in size
Pol iota confirm – qHTS for Inhibitors of Polymerase Iota: Confirmatory Assay for Cherry-picked Compounds; shares compounds with Pol kappa inh-1; Pol iota primer extension, TAMRA/BHQ fluorescence; Potency, µM, actives largely listed as inhibitors; 1,500 compounds, 77% hits; AID 720496, 2013; further: potency means the concentration at half of the fitted maximal effect
GALK inh confirm – Confirmation Assay for Inhibitors of Human Galactokinase (GALK); shares compounds with Pol eta inh-1; purified GALK, Kinase-Glo ATP depletion luminescence; Potency, µM (top dose mostly 115 µM), inactives show at the highest dose activity, negative = inhibition, most hits filed as inhibitors; 150 compounds, 70% hits
Redox cycling – Confirmatory Assay for Inhibitors of Human Galactokinase (GALK): Phenol-HRP redox assay counterscreen. AID 2035, 2009. Potency, µM (highest dose often 115 µM), for the others: top-dose activity change, negative = H2O2 signal, most hits filed as inhibitors. Phenol red-HRP H2O2 redox cycling, absorbance 600 nm. 150 compounds, 40% hits. shares compounds with Pol eta inh-1
HEK293 viability – Secondary Assay for Inhibitors of Human Galactokinase (GALK): HEK-293 Cell Viability Assay; shares compounds with Pol eta inh-1; HEK-293 viability, ATP luminescence (CellTiter-Glo), 24/48 h; Potency, µM (doses to about 46.1 µM), for inactives: at the top dose activity change, negative = cytotoxicity, actives largely listed as inhibitors; 170 compounds, 10% hits; further: potency means the concentration at half of the fitted maximal effect; on the % scale 0 is the no-effect control and ±100 the full control effect
Pol kappa inh-2 – qHTS for Inhibitors of Polymerase Kappa: Confirmatory Assay for Cherry-picked Compounds; Potency, µM, usual class: inhibitors; purified Pol-kappa, fluorescent strand-displacement substrate; shares compounds with Pol eta inh-1; 920 compounds, 76% hits; further: potency means the concentration at half of the fitted maximal effect
Pol eta inh-2 – qHTS for Inhibitors of Polymerase Eta: Confirmatory Assay for Cherry-picked Compounds; 2,600 compounds, 64% hits; Pol eta primer extension, TAMRA/BHQ fluorescence, 10 min; shares compounds with Pol eta inh-1; Potency, µM, most hits filed as inhibitors; further: potency means the concentration at half of the fitted maximal effect
An asterisk follows results filed as active; ? = inconclusive; . = no result given; [ ] = dose if it differs, or a comment. The call rests on the fitted dose curve; in most records, active means well fitted curve in the direction sought with a large enough effect; inconclusive means small, poorly fitted or top-dose-only effect, or another doubt; inactive means no such curve, though single readings can be large; an effect the other way counts as inactive or inconclusive.

SMILES	WRN inhibitor	Pol iota inh	Pol eta inh-1	POLB inh	Pol kappa inh-1	FEN1 inh	Pol iota confirm	Pol kappa inh-2	Pol eta inh-2	others
O=C(Nc1ccc(-c2nc3ncccc3o2)cc1)c1ccc([N+](=O)[O-])o1	-2%[11.6 µM]	?	11µM*	50µM*	-9%	10%	75*	.	76*
COc1ccc(-c2nnc(SCC(=O)Nc3ccc(F)cc3)s2)cc1	.	14%	-5%	-29%	-2%[60.1 µM]	5%	.	.	.
O=C(Cc1cccs1)Nc1ccc(Cl)c(S(=O)(=O)N2CCOCC2)c1	3%	-20%	4%	.	-4%	-13%	.	.	.
CCN(CC(=O)Nc1c(F)cccc1F)C(=O)c1ccc(C(=O)c2ccccc2)cc1	11%	10%	1%	.	-16%	-2%	.	.	.
CS(=O)(=O)N1CCN(c2ccc([N+](=O)[O-])c(NCc3ccc(Cl)cc3)c2)CC1	?	8.9µM*	?	?	?	-5%	38*	.	85*
CC1(C)C=C2C(=NN(c3ccccc3)C(N)=C2C#N)CO1	3%[57.1 µM]	14µM*	18µM*	-13%	-3%	0%	?	.	.	GALK inh confirm=27µM*;Redox cycling=12µM*;HEK293 viability=1%
Cc1cc(C)c(Nc2cc(S(=O)(=O)O)c(N)c3c2C(=O)c2ccccc2C3=O)c(C)c1	56µM*	?	18µM*	20µM*	?	56µM*	.	34*	?	TbPGK inh=29µM*
O=[N+]([O-])c1cc(/C=N/n2c(-c3ccncc3)n[nH]c2=S)ccc1Cl	?	13µM*	50µM*	2.5µM*	?	50µM*	17*	.	43*
CCCCCN(CCCCC)C(=O)[C@H](CCC(=O)O)NC(=O)[C@H](Cc1ccc(OP(=O)(O)O)cc1)NC(C)=O	.	.	.	.	-14%[12 µM]	.	.	.	.
O=C(/C=C/c1ccccc1)NCCc1ccccc1	-11%	?	20µM*	25µM*	?	-7%	?	.	67*	TbPGK inh=21µM*
O=c1c2ccccc2c(C=Nc2cccc(O)c2)c(O)n1-c1ccc2c(c1)OCO2	-34%[57.1 µM]	?	13µM*	40µM*	-22%	-4%	?	.	?
Cc1cc(NC(=O)CSc2nc3c(c(-c4cccnc4)c2C#N)CCC3)no1	?	28%	?	1%	2%	-21%	38*	38*	.
CCOc1ccc(C(=O)/C=C/c2cn(CC(O)CN3CCc4ccccc43)c3ccccc23)cc1 (stereo not drawn)	.	-12%	-15%	1%	-6%	3%	.	.	.
COc1cc(/C=C(\C#N)C(=O)NCCc2ccccc2)cc(OC)c1O	-6%	41%	-10%	21%	-5%	9%	.	.	.
Cc1ccccc1NC(=O)c1cc(-c2ccco2)nc2ccccc12	?	40µM*	45µM*	.	89µM*	-23%	53*	.	48*
Nc1c(/C=C2/C=CC(=O)C(O)=C2)c(=O)nc2sc(CC(=O)N3CCCC3)nn12	40µM*	3.2µM*	4µM*	7.9µM*	?	?	24*	.	5.4*
O=C(Nc1ccc(S(=O)(=O)Nc2nccs2)cc1)c1ccc(S(=O)(=O)N2CCOCC2)cc1	4%	11%	-17%	7%	-9%	-10%	.	.	.
Cc1nccc2oc(=O)c(NC(=O)c3ccc(Cl)cc3)cc12	-3%	17%	-17%	?	2%	1%	.	.	.
CC(=O)NCCNc1ncnc2ccc(-c3ccccc3C#N)cc12	.	.	.	.	2%[60.1 µM]	.	.	.	.
COc1cccc2cc(C(=O)C3=C(O)C(=O)N(CCN4CCOCC4)C3c3ccc(Cl)cc3)oc12 (stereo not drawn)	-3%	41%	?	39%	1%	8%	.	.	.
CCOc1ccc2nc(Cl)c(C3CC(c4ccc(OC)cc4)=NN3S(C)(=O)=O)cc2c1 (stereo not drawn)	.	?	?	26%	?	7%	?	75*	76*
O=C1C=CC2=C3c4cc(O)c(O)cc4CC3(O)COC2=C1O (stereo not drawn)	4.5µM*	1.3µM*	0.79µM*	.	1.1µM*	3.5µM*	.	.	.	TbPGK inh=0.58µM*;GALK inh confirm=21µM*;Redox cycling=-3%;HEK293 viability=-7%
CC(C)c1nc(Nc2nc3ccccc3o2)nc2c1CCCC2	.	.	.	.	.	.	.	.	.	HEK293 viability=-29%
COc1cc(/C=N/NC(=O)c2cc(-c3cccn3C)n[nH]2)cc(OC)c1OC	6%[11.6 µM]	3.5µM*	28µM*	?	?	?	?	19*	27*
Cc1ccc(/C=N/N2CCCCC2)o1	-5%	-5%	-9%	4%	-9%	-1%	.	.	.	TbPGK inh=0%
O=C(COC(=O)Cc1ccc(Cl)cc1)NCc1ccco1	?	22µM*	8.9µM*	.	79µM*	-14%	19*	11*	19*
Cc1nc(S/C(=C/c2ccc(OCc3ccc(C(=O)O)cc3)cc2)C(=O)O)n[nH]1	?	4µM*	20µM*	-26%	40µM*	?	12*	.	27*
COCc1cc(CN2CCCC2)c(O)c2ncccc12	0%	63%	-8%	-2%	-16%	?	.	.	.	GALK inh confirm=1%;Redox cycling=-3%;HEK293 viability=?
COc1cc([N+](=O)[O-])ccc1NC(=O)N1CCC2(CC1)Nc1ccccc1-n1cccc12	.	-12%	-9%	12%	1%[60.1 µM]	-15%	.	.	.

High-throughput results (PubChem)
